Laboratory results from PMC5540273 (PLoS ONE, 2017).
Values joined by “and” are separate entries in the source; they are usually repeats but may differ in a detail not shown here. Equal values may be shown once. Read-outs that look alike come from different tables or passages of the source.

Tests used:
VRK2 = conditions: concentration: 1 μM, replicates: in singlicate; n = 1
WEE1 = conditions: n = 1
WEE2 = conditions: n = 1
WNK1 = conditions: n = 1
WNK2 = conditions: n = 1
WNK3 = conditions: n = 1
WNK4 = conditions: n = 1
YANK1 = tested on: T1, YANK1; conditions: n = 1
T1 construct: gene STK32A

YANK2 = tested on: T2, YANK2; conditions: n = 1
T2 construct: gene STK32B

YANK3 = tested on: T3, YANK3; conditions: n = 1
T3 construct: gene STK32C

[1] = concentration: 1 μM, replicates: in singlicate
[2] = concentration: 1 μM,replicates: in singlicate, 1 µM
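Further: KINOMEscan kinase panel screen.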

Row | SMILES | %Inh (VRK2) | %Inh (WEE1; [1]) | %Inh (WEE2; [1]) | %Inh (WNK1; [1]) | %Inh (WNK2; [1]) | %Inh (WNK3; [1]) | %Inh (WNK4; [1]) | %Inh (YANK1; [1]) | %Inh (YANK2; [1]) | %Inh (YANK3; [1]) | %Inh (WEE1; [2]) | %Inh (WEE2; [2]) | %Inh (WNK1; [2]) | %Inh (WNK2; [2]) | %Inh (WNK3; [2]) | %Inh (WNK4; [2]) | %Inh (YANK1; [2]) | %Inh (YANK2; [2]) | %Inh (YANK3; [2])
1 | Cc1ccc(NC(=O)Nc2cc(C(C)(C)C)nn2-c2ccccc2)cc1 [GSK1014915] | 0% | 0% | 7% | 9% | 0% | 13% | 25% | 13% | 5% | 7% | – | – | – | – | – | – | – | – | –
2 | Cc1cc(NCC(c2ccccc2)c2ccccc2)nc(NCc2ccc(C(F)(F)F)cc2)n1 [GW497681] | 0% | 11% | 0% | 0% | 0% | 27% | 37% | 0% | 0% | 0% | – | – | – | – | – | – | – | – | –
3 | COc1ccccc1CNC(=O)c1cc(C(=O)c2ccccc2C)c[nH]1 [GSK364507] | 0% | 9% | 12% | 10% | 12% | 25% | 32% | 10% | 0% | 23% | – | – | – | – | – | – | – | – | –
4 | NC(=O)c1nnc2ccccc2c1N | 4% | 9% | 20% | 8% | 0% | 0% | 9% | 23% | 0% | 0% | – | – | – | – | – | – | – | – | –
5 | O=S(=O)(c1ccc(-c2ccnc3[nH]ccc23)cc1)N1CCCC1 [GSK846226] | 0% | 8% | 2% | 5% | 7% | 3% | 0% | 11% | 0% | 0% | – | – | – | – | – | – | – | – | –
6 | O=c1cc(N2CCOCC2)nc2n(Cc3cccc(Cl)c3Cl)ccn12 [GSK2286295] | 0% | 3% | 0% | 0% | 0% | 0% | 0% | 16% | 2% | 0% | – | – | – | – | – | – | – | – | –
7 | CSc1nn2c(=O)cc(N3CCOCC3)nc2n1Cc1cccc(C(F)(F)F)c1C [GSK2363608] | 0% | – | – | – | – | – | – | – | – | – | 15% and 11% | 9% and 10% | 13% and 7% | 14% and 22% | 24% and 10% | 1% and 4% | 0% and 3% | 8% and 0% | 0% and 68%
8 | Cc1ccccc1-n1cnc2c(N)ncnc21 [SKF-97510] | 0% | 1% | 0% | 0% | 0% | 0% | 0% | 0% | 0% | 0% | – | – | – | – | – | – | – | – | –
9 | Cn1cncc1-c1ccc2ncnc(Nc3ccc(OCc4ccccc4)cc3)c2c1 [GW320571] | 0% | 16% | 14% | 1% | 15% | 3% | 0% | 94.2% | 16% | 7% | – | – | – | – | – | – | – | – | –
